Experimental findings from PubChem BioAssay (NCATS) are described below.

Records with an inconclusive call do not appear. Unmarked numbers belong to inactive results. The source made the active and inactive calls. Calls come from the whole dose curve; as a rule, active = well fitted cell-killing curve with a large enough effect; inconclusive = small, poorly fitted or top-dose-only effect; inactive = no such curve, though single readings can be large or run the other way.
Potency is the fitted concentration of half-maximal effect.

The assay in a line: Quantitative High-Throughput drug screen in 47 multiple myeloma cell lines against the NCATS MIPE library collection: NCIH929_DSMZ cell viability assay (AID 1918978). Note: nearly all actives have a fitted effect of over 35% in size. The following applies: NCI-H929 myeloma viability, CellTiter-Glo ATP, 48 h; series mostly up to 45.8 µM; viability, % of control: at the top concentration. An excerpt:
PI: Beverly A. Mock Ph.D.
Laboratory of Cancer Biology and Genetics,
Center for Cancer Research, National Cancer Institute,
National Institute of Health, Bethesda, Maryland
Drug resistance and disease progression are common in multiple myeloma (MM) patients, underscoring the need for new therapeutic combinations. […] We hypothesized that effective combinations would reduce MYC expression and enhance p16 activity. […] These preclinical data identify potentially useful drug combinations for evaluation in drug-resistant MM and reveal potential mechanisms of combined drug sensitivity.
Described herein is the primary MIPE qHTS used to cherrypick compounds. Validated compounds were then further tested for potential synergistic activiy.
[1] Peat TJ, Gaikwad SM, Dubois W, Gyabaah-Kessie N, Zhang S, Gorjifard S, Phyo Z, Andres M, Hughitt VK, Simpson RM, Miller MA, Girvin AT, Taylor A, Williams D, D'Antonio N, Zhang Y, Rajagopalan A, Flietner E, Wilson K, Zhang X, Shinn P, Klumpp-Thomas C, McKnight C, Itkin Z, Chen L, Kazandijian D, Zhang J, Michalowski AM, Simmons JK, Keats J, Thomas CJ, Mock BA. Drug combinations identified by high-throughput screening promote cell cycle transition and upregulate Smad pathways in myeloma. Cancer Lett. 2023 Aug 1;568:216284. doi: 10.1016/j.canlet.2023.216284. Epub 2023 Jun 24. PMID: 37356470; PMCID: PMC10408729.
SEQUENCE No. (e.g., 1, 2, 3, etc.); […] (e.g., Cells, Incubation, Reagent, etc.); VALUE and DESCRIPTION.
1; Cells; 5 uL; white, solid bottom 1536-well Greiner assay plate.
2; Compounds; 23 nL; Kalypsis pin tool (Wako USA) equipped with a 1536-well pin head to transfer to the assay plates.
3; Incubation; 48 hours; 37C incubation.
4; Reagent;5uL; CellTiter Glo (Promega).
5; Detector; 425V; Luminescence; Viewlux PerkinElmer.
NOTES (numbers refer to Sequence numbers above)
1. The cell-based screening methods employed in this study were like those previously published. Briefly, the corresponding myeloma cell lines were screened in 1,536-well plates with 500 cells, 5-uL per well for inhibition of cell viability (assessed by measuring ATP levels with CellTiterGlo).
2. NCATS MIPE 4.0 library of approved and investigational drugs were added using the Kalypsis pin tool. Wells treated with DMSO only for 100% viability and media only for 0% viability were used as controls.
3. The assay plates were covered and incubated for 48 hours in a 37C, 5% CO2 incubator with controlled humidity.
4. After 48 hours, CellTilter-GloTM luminescent substrate mix (Promega) reagent was added to the assay plate and plates we incubated for 5 min at room temperature.
5. Signal was measured as median relative luminescence units on a ViewLux (PerkinElmer) multiplate reader.
[1] Heske CM, Davis MI, Baumgart JT, Wilson K, Gormally MV, Chen L, Zhang X, Ceribelli M, Duveau DY, Guha R, Ferrer M, Arnaldez FI, Ji J, Tran HL, Zhang Y, Mendoza A, Helman LJ, Thomas CJ. Matrix Screen Identifies Synergistic Combination of PARP Inhibitors and Nicotinamide Phosphoribosyltransferase (NAMPT) Inhibitors in Ewing Sarcoma. Clin Cancer Res. 2017 Dec 1;23(23):7301-7311. doi: 10.1158/1078-0432.CCR-17-1121. Epub 2017 Sep 12. PMID: 28899971; PMCID: PMC6636827.
In general terms: In ATP-based viability assays light output follows the ATP content of the culture.
As to `C=C[C@@H]1CN2CCC1C[C@H]2[C@H](O)c1ccnc2ccccc12` (stereo not given in full), the Potency was 14.8 µM (active).
As for `C1=C2CCCN[C@H]2[C@@H]2C[C@H]1[C@@H]1CCCCN1C2`, the “viability, % of control” value is 93.6%.
The same measure, in the same setting: to `CC(C)(C)[C@]1(O)C[C@@H]2OC(=O)C[C@@]23C(=O)O[C@@H]2OC(=O)[C@H](O)C213` (stereo not given in full) belongs 126%; to `CCN(CC)C(=O)c1ccc(C2=CC3(CCNCC3)Oc3cccc(O)c32)cc1`, 114%.
Turning to `COc1cccc2c1[C@]13CCN(CC4CC4)[C@H](C2)[C@]1(OC)CCC(=O)C3`, the “viability, % of control” value is 112%.
Same read-out and setting: for `c1ccc2c(CN3CCNCC3)cccc2c1` the value was 100%; for `CN[C@@H]1Cc2cccc3[nH]c(=O)n(c23)C1`, 114%.
With `C[C@@H]1CC[C@@]2(OC1)O[C@H]1C[C@H]3[C@@H]4CC=C5C[C@@H](O[C@@H]6O[C@H](CO)[C@@H](O[C@@H]7O[C@@H](C)[C@H](O)[C@@H](O)[C@@H]7O)[C@H](O)[C@@H]6O[C@@H]6O[C@@H](C)[C@H](O)[C@@H](O)[C@@H]6O)CC[C@]5(C)[C@@H]4CC[C@]3(C)[C@@H]1[C@H]2C`, the Potency is 4.18 µM (active).
Consider `CC[C@@H]1[C@@H](C)O[C@@](O)([C@@H](C)[C@H](O)[C@H](C)[C@H]2OC(=O)C=CC=C[C@@H](C)[C@@H]([C@@H](C)[C@@H](O)[C@H](C)[C@@]3(O)C[C@H](O[C@H]4C[C@H](O)[C@H](O)[C@H](C)O4)[C@H](CC)[C@@H](C)O3)OC(=O)C=CC=C[C@@H]2C)C[C@H]1O[C@H]1C[C@H](O)[C@H](O)[C@H](C)O1`, for which the Potency was 0.935 µM (active).
For `N#C[C@H](O[C@@H]1O[C@H](CO[C@@H]2O[C@H](CO)[C@H](O)[C@H](O)[C@H]2O)[C@H](O)[C@H](O)[C@H]1O)c1ccccc1`, the Potency is 23.5 µM (active).
Consider `COC1=C[C@@H]2[C@@H]3Cc4ccc(OC)c(O)c4[C@]2(CCN3C)CC1=O`, for which the Potency was 1.66 µM (active).
Consider `C#CC1(O)CCC2C3CCC4=CC(=O)CCC4(C)C3CCC21C` (stereo not given), for which the “viability, % of control” value is 96.8%.
Take `O=C1CCC[C@@H]2[C@H]3CCCN4CCC[C@@H](CN12)[C@@H]34`: the “viability, % of control” value is 95.3%.
Consider `CC(=Cc1csc(C)n1)[C@@H]1C[C@H]2O[C@]2(C)CCC[C@H](C)[C@@H](O)[C@@H](C)C(=O)C(C)(C)[C@@H](O)CC(=O)O1`, for which the “viability, % of control” value was 101%.
As for `O=S(=O)(CC1CS1)c1ccc(Oc2ccccc2)cc1` (stereo not given), the Potency is 16.6 µM (active).
For `C[C@]12CCC(=O)C(O)=C1CC[C@@H]1[C@H]3CCC(=O)[C@@]3(C)CC[C@@H]12`, the “viability, % of control” value is 87.3%.
As for `CCCC[N+]1(C)[C@H]2CC(OC(=O)[C@H](CO)c3ccccc3)C[C@H]1[C@H]1O[C@H]12` (stereo not given in full), the “viability, % of control” value is 97.9%.
In the case of `C[C@@]12OC(=O)[C@]1([C@@H](O)[C@@H]1C=CCCC1)NC(=O)[C@H]2CCCl`, the Potency is 0.001 µM (active).
Regarding `c1cc2c(cc1[C@H]1OC[C@H]3[C@H]1CO[C@H]3c1ccc3c(c1)OCO3)OCO2`, the “viability, % of control” value was 90.9%.
Regarding `CCOC(=O)Nc1ccc(NCc2ccc(F)cc2)cc1N`, the Potency was 14.8 µM (active).
In the case of `COc1cc2cc(c1Cl)N(C)C(=O)C[C@H](OC(=O)C(C)C)[C@]1(C)O[C@H]1[C@H](C)[C@@H]1C[C@@](O)(NC(=O)O1)[C@H](OC)C=CC=C(C)C2`, the “viability, % of control” value is 14.7%.
Take `O=C(O)CNC(=O)c1c(O)c2ccccc2n(Cc2ccccc2)c1=O`: the “viability, % of control” value is 104%.
Regarding `C[C@@H]1CC[C@H]2[C@@H](C)C(=O)O[C@@H]3O[C@@]4(C)CC[C@H]1[C@]32OO4`, the Potency was 13.2 µM (active).
Regarding `CC1=C(O)C(=O)C=C2C1=CC=C1[C@@]2(C)CC[C@@]2(C)[C@@H]3C[C@](C)(C(=O)O)CC[C@]3(C)CC[C@]12C`, the Potency is 0.372 µM (active).
Regarding `CCCCCC[C@H]1C(=O)O[C@H](C)[C@H](NC(=O)c2cccc(NC=O)c2O)C(=O)O[C@@H](C)[C@@H]1OC(=O)CC(C)C`, the Potency was 0.332 µM (active).
In the case of `Cc1nc(-c2ccc(-c3ccc(C(=O)N4CCc5cc6c(cc54)C4(CCN(C)CC4)CO6)cc3)c(C)c2)no1`, the “viability, % of control” value was 113%.
As to `O=c1[nH]c2ccc(Cl)cc2c(N[C@@H]2CN3CCC2CC3)c1-c1nc2ccccc2[nH]1`, the Potency is 0.148 µM (active).
On to `CC(C)[C@H]1C(=O)N[C@H](CO)Cc2c[nH]c3cccc(c23)N1C`, for which the “viability, % of control” value was 68.3%.
On to `Cc1ccccc1-n1c(Cn2cnc3c(N)ncnc32)nc2cccc(C)c2c1=O`, for which the Potency was 0.0418 µM (active).
For the molecule `C[C@]12CC[C@H]3[C@@H](CCC4=CC(=O)CC[C@@]43C)[C@H]1CC[C@H]2O`, the “viability, % of control” value was 109%.
`CN1CCN(c2ccc([N+](=O)[O-])c3no[n+]([O-])c23)CC1`: the Potency is 11.8 µM (active).
For the molecule `CCc1c(C(=O)C(N)=O)c2c(OCC(=O)O)cccc2n1Cc1ccccc1`, the “viability, % of control” value is 118%.
For `CC=C(C)C(=O)N[C@@H](c1ccccc1)[C@@H](O)C(=O)O[C@H]1C[C@@]2(O)[C@@H](OC(=O)c3ccccc3)[C@@H]3[C@]4(OC(C)=O)CO[C@@H]4C[C@H](O)[C@@]3(C)C(=O)[C@H](OC(C)=O)C(=C1C)C2(C)C`, the “viability, % of control” value is 87.3%.
In the case of `C=CCON=C(C[C@H]1O[C@@H]2O[C@]3(C)CC[C@@H]4[C@H](C)CC[C@@H]([C@H]1C)[C@@]24OO3)[C@H]1O[C@@H]2O[C@]3(C)CC[C@H]4[C@H](C)CC[C@@H]([C@@H]1C)[C@@]24OO3`, the Potency was 0.148 µM (active).
Still for that read-out and setting: for `CC(C)(O)C(=O)Nc1ccc([N+](=O)[O-])c(C(F)(F)F)c1` the value was 5.26 µM (active).
Regarding `NC1CC1c1ccccc1` (stereo not given), the “viability, % of control” value is 106%.
Take `CC(=O)Nc1ccc(OC[C@](C)(O)C(=O)Nc2ccc([N+](=O)[O-])c(C(F)(F)F)c2)cc1`: the “viability, % of control” value was 83.1%.
With `O=c1[nH]c2ccccc2n1C1CCN(Cc2ccc(-c3[nH]c4cc5ncnc5cc4nc3-c3ccccc3)cc2)CC1`, the Potency is 0.662 µM (active).
As for `CC(C)N[C@@H]1CCn2c(=O)[nH]c3cccc(c32)[C@@H]1O`, the Potency was 9.35 µM (active).
Consider `COc1cc([C@@H]2c3cc4c(cc3[C@@H](O)C3COC(=O)C32)OCO4)cc(OC)c1O` (stereo not given in full), for which the Potency is 0.132 µM (active).
